# Source: the supplement of paper PMC3334620
# Over roughly 33,000 sequences, “E-score (-0.5 to 0.5)” has its median near -0.053; the highest 2% begin near 0.37. This is one part of a sample in which the highest values are shown more often than they occur.
# Target: Hap1 (UniProt P0CE41)
# Test: PBM E-score (8-mer binding enrichment) (E-score (-0.5 to 0.5)); higher = stronger / more preferred TF binding
# Conditions: protein concentration: 200 nM; construct: GST-DNA-binding domain
# Protocol: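 Universal 'all 10-mer' protein binding microarrays (Agilent AMADID 015681) probed with GST-tagged S. cerevisiae TFs (full-length or DBD) made by in vitro transcription/translation (PURExpress), about 100-200 nM. Bound TF was detected with fluorescent anti-GST. Each ungapped 8-mer (which stands for itself and its reverse complement) is scored by the PBM enrichment score (E-score), a modified Wilcoxon-Mann-Whitney statistic from -0.5 to +0.5, computed with the Universal PBM Analysis Suite. Scale: above 0.35 generally sequence-specific binding.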
# UniProt P0CE41, sequence (P0CE41 whole entry): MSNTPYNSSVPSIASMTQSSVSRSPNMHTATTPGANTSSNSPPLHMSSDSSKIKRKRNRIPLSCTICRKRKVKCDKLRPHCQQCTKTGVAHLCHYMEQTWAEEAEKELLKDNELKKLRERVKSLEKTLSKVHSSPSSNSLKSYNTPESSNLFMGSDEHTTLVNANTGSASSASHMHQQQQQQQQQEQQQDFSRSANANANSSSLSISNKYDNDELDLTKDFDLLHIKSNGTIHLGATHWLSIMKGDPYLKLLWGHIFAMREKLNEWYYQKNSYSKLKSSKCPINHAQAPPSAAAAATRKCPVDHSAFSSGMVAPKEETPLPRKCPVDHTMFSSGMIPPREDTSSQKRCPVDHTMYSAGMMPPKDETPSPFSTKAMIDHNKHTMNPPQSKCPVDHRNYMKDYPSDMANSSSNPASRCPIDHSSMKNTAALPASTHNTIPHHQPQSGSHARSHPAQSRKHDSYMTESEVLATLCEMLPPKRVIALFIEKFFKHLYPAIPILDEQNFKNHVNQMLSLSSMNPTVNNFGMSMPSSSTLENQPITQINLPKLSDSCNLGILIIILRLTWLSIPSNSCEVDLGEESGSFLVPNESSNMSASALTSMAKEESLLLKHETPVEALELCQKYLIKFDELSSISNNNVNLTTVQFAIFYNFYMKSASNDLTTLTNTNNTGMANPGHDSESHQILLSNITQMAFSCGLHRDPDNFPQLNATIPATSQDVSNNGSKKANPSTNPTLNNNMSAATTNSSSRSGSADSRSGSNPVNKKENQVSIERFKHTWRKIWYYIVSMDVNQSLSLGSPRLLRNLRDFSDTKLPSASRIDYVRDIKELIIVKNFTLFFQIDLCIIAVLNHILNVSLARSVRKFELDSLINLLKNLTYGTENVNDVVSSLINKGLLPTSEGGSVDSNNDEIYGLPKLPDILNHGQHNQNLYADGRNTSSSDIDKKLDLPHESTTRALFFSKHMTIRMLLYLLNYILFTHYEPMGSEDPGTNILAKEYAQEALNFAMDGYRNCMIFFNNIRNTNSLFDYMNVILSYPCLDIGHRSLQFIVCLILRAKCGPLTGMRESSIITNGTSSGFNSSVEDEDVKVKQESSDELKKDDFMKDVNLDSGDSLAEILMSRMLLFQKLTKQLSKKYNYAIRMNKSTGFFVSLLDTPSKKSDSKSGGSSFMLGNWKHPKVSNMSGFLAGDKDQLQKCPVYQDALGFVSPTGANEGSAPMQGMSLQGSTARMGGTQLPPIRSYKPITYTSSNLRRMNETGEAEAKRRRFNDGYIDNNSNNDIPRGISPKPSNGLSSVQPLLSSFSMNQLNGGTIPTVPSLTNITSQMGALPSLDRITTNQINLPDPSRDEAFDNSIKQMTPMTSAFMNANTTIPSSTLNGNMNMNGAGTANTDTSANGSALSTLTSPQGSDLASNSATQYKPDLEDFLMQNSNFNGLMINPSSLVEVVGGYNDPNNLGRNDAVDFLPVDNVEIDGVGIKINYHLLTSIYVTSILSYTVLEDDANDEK
row,Sequence,PBM E-score
1,CAATCCGG,0.375
2,ACGGATGA,0.228
3,CGGGCTTA,0.437
4,GCCCACTA,-0.137
5,TATCCCGA,0.221
6,GGAAATAA,0.413
7,CAACAGAA,-0.227
8,GAATCAGC,-0.175
9,ATCTAAGC,-0.0574
10,CTCCGGCC,0.358
11,CGGATAAG,0.31
12,AAGGCAAA,-0.28
13,GGTAAATA,0.0374
14,AGTGGACG,0.0359
15,ACGCCGGC,0.405
16,ACATCCGG,0.427
17,CCCGATCC,0.31
18,CCTTGAGA,-0.0628
19,ATTGACCC,-0.0115
20,CGTCCGCC,0.281
21,GGGAATAC,0.181
22,CCGTCCGC,0.231
23,CGGAGGAA,0.375
24,TACGGAGA,0.326
25,ACCATGCG,-0.0491

row,Sequence,PBM E-score
1,AGTTTCTA,-0.167
2,CCCCGTAC,0.0387
3,TCGACCAA,-0.331
4,AACCGGAT,0.286
5,AATATCCG,0.414
6,GCAACTTA,0.0419
7,GTGCTTTA,-0.0684
8,ACGCCTAC,-0.0649
9,AACACCCT,-0.0622
10,CATTTCCG,0.352
11,ATGCGGAG,0.222
12,TAGCTTAA,-0.135
13,CGTCCGAG,0.401
14,AACCGGCG,0.382
15,GGAAACCA,-0.0131
16,ACTCCGCA,0.156
17,CGGCTTTC,0.259
18,ATCTCCCG,0.263
19,CCCGGCCC,0.341
20,AGCGATAG,0.119
21,CAGGTATG,-0.00123
22,GCAGCTTA,-0.171
23,AGATCGGA,0.376
24,AATCCATG,-0.036
25,CGGCCGGA,0.436

row,Sequence,PBM E-score
1,AGGACTTC,-0.152
2,CCGATCCA,0.269
3,ACTAAACG,-0.112
4,TCCCGGCA,0.277
5,CGGGGGTA,0.425
6,CCGGACGG,0.444
7,CCGATTCG,0.347
8,GGAACACA,-0.109
9,AAGTGTGC,-0.132
10,CCGAAGTA,0.365
11,CCGGAAAC,0.426
12,CCCTCGGC,0.268
13,CGGAGTAA,0.37
14,CATCCTCA,-0.154
15,ACAAACGA,-0.145
16,CCCGGAAG,0.358
17,CACCCGGA,0.364
18,CGCCTACC,-0.0452
19,CCGGTAAC,0.36
20,CCGGAGTA,0.435
21,ACGATACC,0.179
22,GGCAAGCC,-0.0221
23,CCGACCGG,0.428
24,GACGGAAA,0.314
25,AGGACCCG,0.218

row,Sequence,PBM E-score
1,ATAAGCCG,0.3
2,GAACGCAA,-0.0397
3,CAGAGATA,-0.182
4,AAACCGGA,0.328
5,GATCAAAC,-0.0316
6,CGACCGAC,0.301
7,CCGAAACC,0.298
8,CGCCGGAG,0.399
9,ATAGCCGG,0.397
10,CTTTCCGC,0.194
11,CCCTACTC,-0.0316
12,ATATCGTA,0.11
13,AAATCCCG,0.379
14,GAAAAGTA,-0.0758
15,GCCGGCCC,0.372
16,CGAGATAC,0.188
17,CCTCGGCG,0.37
18,CCCTCAAG,-0.233
19,GGCATACC,0.107
20,CCCGTCCG,0.314
21,AGCGCACC,0.149
22,CGGAATTA,0.481
23,ACCAGTTA,-0.225
24,ATTTCCAG,0.129
25,CACACCGG,0.288

row,Sequence,PBM E-score
1,CCTCCGCA,0.173
2,ACATTCCC,0.0549
3,CCGCGGAG,0.352
4,TCCCGAGA,0.261
5,GGGGCGAA,0.127
6,AAGAAGGA,-0.21
7,GACCTCTC,0.0308
8,ACGATATC,0.0796
9,CCGCCGTC,0.151
10,CGTTCCGA,0.123
11,AGTAAAGC,-0.00459
12,GGGATGTA,0.124
13,AGTTTTTA,-0.141
14,TCTTGTCA,-0.139
15,GTCCGCAC,0.237
16,AAGGGTCA,-0.124
17,AGTCCGAC,0.36
18,GCGGCGGA,0.382
19,GAGACCGC,0.0393
20,CCTTAGGC,-0.184
21,ACAGGCTG,-0.256
22,TAAAGGCA,-0.0704
23,CCGGCAAG,0.269
24,CACCGGAC,0.417
25,GGGCGTTA,0.147

row,Sequence,PBM E-score
1,ATAGCCGC,0.232
2,ACGGAAAT,0.432
3,ATCCGAAG,0.326
4,GCCCTGAA,0.0376
5,CGCGGATA,0.309
6,GAAGGTCC,0.0808
7,ATGATCCC,0.0807
8,ATCCCCCC,-0.00218
9,GGGGGGTA,0.047
10,CAGGAAGC,-0.0892
11,TCGACCGA,0.393
12,CTTCGGCC,0.309
13,GCAGCGGC,-0.00312
14,TTCCGGAA,0.466
15,CTTTCGAC,-0.0279
16,GGCCGGAC,0.398
17,CACCGAAC,0.194
18,ACCGGGGG,0.379
19,ATACCGGG,0.416
20,ATGGGAGA,-0.315
21,CCGGGCAA,0.322
22,CCTATGCG,0.00275
23,GTCCCGAC,0.243
24,CTCACGGA,0.221
25,CCAGCGTC,0.0197

row,Sequence,PBM E-score
1,AGCGGAAA,0.318
2,GTCCCCGA,0.269
3,AGGAAACA,-0.0825
4,AACTCGGC,0.316
5,GAGAATGC,0.0329
6,GGGACGGA,0.227
7,AAACCCGC,0.335
8,ATTCAAAG,-0.213
9,GGATTTAC,0.415
10,ATTCCGCC,0.295
11,AGGCAATA,-0.181
12,AGCCGGTA,0.414
13,GCGTTGTA,-0.0982
14,GTCATGAC,-0.111
15,GCCCGGAC,0.401
16,ATTTACCC,0.0884
17,GTTCGGAA,0.312
18,CCGGAGAC,0.373
19,ATGGTTTG,0.0601
20,ATGGCTCA,-0.343
21,ATCGGCAC,0.315
22,GAGCTGCA,-0.00591
